# From PubChem BioAssay (NCI)
# Compounds without any hit were thinned out: in the full panel of roughly 83,000, 20% have a hit.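 Step 1: grow cells in 96-well plates. Step 2: add test compound at a single concentration. Step 3: incubate 48 h. Step 4: record percent growth.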 A number with no mark means an inactive call. Calls of active or inactive are those of the source. The calls were made as follows: active = growth percent below 10; inactive = the rest.
# Assays:
# Assay in all cases: NCI-60 one-dose screen, 48 h (100 = growth as untreated, 0 = no growth, -100 = all killed)
# Conditions in all cases: 10 µM unless noted
# [1] = tested on: NCI-H23 lung
# [2] = tested on: NCI-H226 lung
# [3] = tested on: NCI-H322M lung
# [4] = tested on: HOP-62 NSCLC
# [5] = tested on: NCI-H460 lung
# [6] = tested on: HOP-92 NSCLC
# [7] = tested on: NCI-H522 lung
# [8] = tested on: A549/ATCC NSCLC
# [9] = tested on: 786-0 renal
# [10] = tested on: COLO 205 colon
# [11] = tested on: DU-145 prostate
# [12] = tested on: K-562 leukemia
# [13] = tested on: MALME-3M melanoma
# [14] = tested on: MDA-MB-231 breast
# [15] = tested on: RXF 393 renal
# [16] = tested on: SF-268 CNS
# [17] = tested on: SF-295 CNS
# [18] = tested on: SF-539 CNS
# [19] = tested on: UACC-257 melanoma
# [20] = tested on: M14 melanoma
SMILES,growth [1],growth [2],growth [3] [%],growth [4] [%],growth [5],growth [6],growth [7],growth [8],growth [9],growth [10],growth [11],growth [12],growth [13],growth [14],growth [15],growth [16],growth [17],growth [18],growth [19],growth [20]
COc1ccc(-c2cc(-c3cc(OC)c(OC)c(OC)c3)c(C#N)c(=O)n2CCCCC(=O)O)cc1,96.7%,104%,98.4,96.8,96%,93.6%,87.3%,93.9%,97.5%,115%,98.2%,88%,114%,81.6%,99.2%,86.9%,95%,94.4%,103%,98%
O=C(CN1C(=O)S/C(=C\C(Cl)=C\c2ccccc2)C1=O)NC1C=CS(=O)(=O)C1 (stereo not given),16.7%,-21.7% (active),88.9,86.5,54%,37.2%,-46.2% (active),68.5%,-74.4% (active),-21.8% (active),24.8%,4.66% (active),-24.9% (active),14.3%,-77.8% (active),63.9%,80.8%,1.56% (active),45.2%,-49.9% (active)
N#CSc1c[nH]c2ccc(/C=C/C(=O)/C=C(/C=C/c3ccc4[nH]cc(SC#N)c4c3)OB(F)F)cc12,-28.3% (active),-66.1% (active),94.9,14.7,3.07% (active),-74.1% (active),-69.7% (active),4.65% (active),-46.5% (active),-63.9% (active),1.62% (active),-27.2% (active),-32.6% (active),-35.9% (active),-64.4% (active),2.42% (active),35.7%,-13.2% (active),-29.8% (active),-39.9% (active)
COc1ccc2c(c1)CC[C@@H]1[C@@H]2CC[C@]2(C)C3C(=CCC4C(=O)N(c5ccccc5)C(=O)C43)C[C@@H]12 (stereo not given in full),84.4%,90.8%,103,90.3,93.7%,99.3%,80.1%,92.3%,87.7%,94.4%,114%,76.9%,96.1%,86.6%,93.7%,94.1%,96.4%,96.7%,86.1%,89.4%
O=c1c(/C=C/c2ccco2)nnc2sc(Nc3ccc(Cl)cc3)nn12,96.2%,85.4%,83.8,89,101%,89.2%,90.8%,101%,103%,114%,111%,97.9%,100%,96.4%,114%,103%,105%,90.6%,104%,101%
CCOC(=O)c1cc2c(n1Cc1cc(OC)cc(OC)c1Br)-c1nc(NC(C)=O)sc1CCC2,73.2%,71.3%,80.2,80.4,82.2%,46.6%,53.5%,42.8%,78%,82.2%,89.3%,81.4%,122%,74.7%,61%,67.1%,76.4%,85.6%,53%,84.9%
O=C1OCC2=C1C(c1cccc(C(F)(F)F)c1)c1cc3c(cc1N2CCO)CCC3 (stereo not given),25.7%,40.2%,45,15.9,3.4% (active),64.2%,-18.4% (active),12.4%,17%,-55.2% (active),-6.77% (active),7.05% (active),43.9%,28.4%,49.7%,17.3%,1.03% (active),-15.6% (active),67.8%,0.275% (active)
COc1ccc2c(c1)oc1c(C)c3c(c(C)c12)C(=O)N(Nc1ccccc1)C3=O,98.5%,106%,95.5,88.9,98.9%,100%,95.7%,112%,92.8%,94%,97.4%,101%,99.5%,105%,116%,100%,97.1%,95.1%,109%,95.3%
